Results on 13 molecules are retold here after PubChem BioAssay (NCATS).

A short description of assay [1]: Quantitative High-Throughput drug screen in 47 multiple myeloma cell lines against the NCATS MIPE library collection: FR4_PLB cell viability assay (AID 1918924; further: nearly all actives have a fitted effect of over 35% in size; further: potency means the concentration at half of the fitted maximal effect). An outline of the steps:
(§1)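 qHTS of the MIPE 4.0 collection: 500 myeloma cells/well, 48 h drug exposure at 37C in 5% CO2, then CellTiter-Glo for 5 min at room temperature before luminescence reading.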

Assay [2] can be described thus: Quantitative High-Throughput drug screen in 47 multiple myeloma cell lines against the NCATS MIPE library collection: EJM_DSMZ cell viability assay (AID 1918926; further: nearly all actives have a fitted effect of over 30% in size). An outline of the steps:
(§2)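 Myeloma cells (500 per well) were exposed to MIPE 4.0 compounds by pin transfer and incubated 48 hours at 37C, 5% CO2. Viability was read as ATP by CellTiter-Glo luminescence, normalised to DMSO (100%) and media-only (0%) wells.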

The nature of assay [3]: Quantitative High-Throughput drug screen in 47 multiple myeloma cell lines against the NCATS MIPE library collection: AMO1_DSMZ cell viability assay (AID 1918927; further: nearly all actives have a fitted effect of over 30% in size). An outline of the steps:
as §2

Assay [4] is described as follows: Quantitative High-Throughput drug screen in 47 multiple myeloma cell lines against the NCATS MIPE library collection: ARP1_JJKsccF8 cell viability assay (AID 1918928; further: nearly all actives have a fitted effect of over 40% in size; further: potency means the concentration at half of the fitted maximal effect). An outline of the steps: (§3)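 Cell viability inhibition in this qHTS is measured via ATP content (CellTiter-Glo) after 48 h drug exposure at 37 °C. Wells hold 500 cells; DMSO-treated wells define 100% and medium-only wells 0%.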

Assay [5] is described as follows: Quantitative High-Throughput drug screen in 47 multiple myeloma cell lines against the NCATS MIPE library collection: ARD_JJKsccE7 cell viability assay (AID 1918929; further: potency means the concentration at half of the fitted maximal effect). The essentials: as §2
A short description of assay [6]: Quantitative High-Throughput drug screen in 47 multiple myeloma cell lines against the NCATS MIPE library collection: KMM1_JCRB cell viability assay (AID 1918960). Further: nearly all actives have a fitted effect of over 30% in size. Further: potency means the concentration at half of the fitted maximal effect. The essentials:
as §3

A short description of assay [7]: Quantitative High-Throughput drug screen in 47 multiple myeloma cell lines against the NCATS MIPE library collection: JIM3_ECACC cell viability assay (AID 1918963; further: nearly all actives have a fitted effect of over 35% in size; further: potency means the concentration at half of the fitted maximal effect). An outline of the steps:
as §1

Assay [8] is described as follows: Quantitative High-Throughput drug screen in 47 multiple myeloma cell lines against the NCATS MIPE library collection: JIM1_ECACC cell viability assay (AID 1918964). An outline of the steps:
as §2

Assay [9] is described as follows: Quantitative High-Throughput drug screen in 47 multiple myeloma cell lines against the NCATS MIPE library collection: H1112_PLB cell viability assay (AID 1918967; further: nearly all actives have a fitted effect of over 30% in size; further: potency means the concentration at half of the fitted maximal effect). An outline of the steps:
as §2

Assay [10] can be described thus: Quantitative High-Throughput drug screen in 47 multiple myeloma cell lines against the NCATS MIPE library collection: KMS12BM_JCRB cell viability assay (AID 1918971). Further: nearly all actives have a fitted effect of over 35% in size. Further: potency means the concentration at half of the fitted maximal effect. The essentials:
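Myeloma cell lines, 500 cells per well, exposed to MIPE 4.0 library compounds for 48 h at 37C, 5% CO2. Viability from ATP by CellTiter-Glo luminescence; normalised to DMSO (100%) and media-only (0%) wells.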

The nature of assay [11]: Quantitative High-Throughput drug screen in 47 multiple myeloma cell lines against the NCATS MIPE library collection: Delta47_JCRB cell viability assay (AID 1918925; further: nearly all actives have a fitted effect of over 45% in size; further: potency means the concentration at half of the fitted maximal effect). An outline of the steps:
as §2

Assay [12] in a line: Quantitative High-Throughput drug screen in 47 multiple myeloma cell lines against the NCATS MIPE library collection: INA6_PLB cell viability assay (AID 1918965; further: nearly all actives have a fitted effect of over 55% in size; further: potency means the concentration at half of the fitted maximal effect). An outline of the steps:
(§4)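 Luminescent ATP measurement with CellTiter-Glo gives viability, scaled between DMSO-only wells (100%) and media-only wells (0%). Cells, 500 per well, faced library compounds for 48 hours at 37C.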

Assay [13] can be described thus: Quantitative High-Throughput drug screen in 47 multiple myeloma cell lines against the NCATS MIPE library collection: Karpas620_DSMZ cell viability assay (AID 1918959). Further: nearly all actives have a fitted effect of over 30% in size. The essentials:
as §1

Assay [14] is described as follows: Quantitative High-Throughput drug screen in 47 multiple myeloma cell lines against the NCATS MIPE library collection: KHM11_PLB cell viability assay (AID 1918962). Further: nearly all actives have a fitted effect of over 35% in size. Further: potency means the concentration at half of the fitted maximal effect. The essentials:
as §1

The nature of assay [15]: Quantitative High-Throughput drug screen in 47 multiple myeloma cell lines against the NCATS MIPE library collection: Karpas25_ECACC cell viability assay (AID 1918968; further: nearly all actives have a fitted effect of over 35% in size; further: potency means the concentration at half of the fitted maximal effect). The essentials: as §2
Assay [16] is described as follows: Quantitative High-Throughput drug screen in 47 multiple myeloma cell lines against the NCATS MIPE library collection: KMS27_JCRB cell viability assay (AID 1918970). Further: nearly all actives have a fitted effect of over 30% in size. Further: potency means the concentration at half of the fitted maximal effect. The essentials: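 Myeloma cells (500 per well) were exposed to MIPE 4.0 compounds for 48 h at 37 °C, 5% CO2; viability was read as ATP luminescence with CellTiter-Glo, normalized to DMSO-only (100%) and media-only (0%) wells.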

Assay [17] in a line: Quantitative High-Throughput drug screen in 47 multiple myeloma cell lines against the NCATS MIPE library collection: JJN3_DSMZ cell viability assay (AID 1918966; further: nearly all actives have a fitted effect of over 50% in size). The essentials:
as §2

Assay [18] is described as follows: Quantitative High-Throughput drug screen in 47 multiple myeloma cell lines against the NCATS MIPE library collection: Karpas417_ECACC cell viability assay (AID 1918961). As to conditions: Karpas417 myeloma viability, CellTiter-Glo ATP luminescence, 48 h; viability (% of DMSO): at 45.8 µM (top of the series). The essentials: as §4

The structures appear in SMILES notation. Results filed as inconclusive are left out. Active and inactive are the calls of the source. The call rests on the fitted dose curve; in most records, active means well fitted curve in the direction sought with a large enough effect; inconclusive means small, poorly fitted or top-dose-only effect, or another doubt; inactive means no such curve, though single readings can be large; an effect the other way counts as inactive or inconclusive.

As for `CCCc1cc(=O)[nH]c(=S)[nH]1`, the Potency entry in assay [1], in assay [2], in [3], in [4], in assay [5] and in assay [6] was “inactive” throughout. In addition, the Potency entry in [7], in assay [8], in [9] and in assay [10] was “inactive” throughout.
For `Cc1ccc(C)c(OCCCC(C)(C)C(=O)O)c1`, the Potency entry in assay [1], in assay [4] and in assay [10] was “inactive” each time. For the same molecule, the results for the Potency in [11] and in assay [12] were 16.6 µM (active) and 20.9 µM (active), respectively.
For `CN1C(C(=O)Nc2ccccn2)=C(O)c2sccc2S1(=O)=O`, the Potency entry in assay [1], in assay [2], in assay [4], in assay [13], in assay [6] and in assay [14] was “inactive” throughout. For the same molecule, the Potency entry in [7], in assay [8], in [9] and in assay [15] was “inactive” in each case.
Consider `Cc1cc(=O)oc2cc(O)ccc12`, for which the Potency entry in [1], in assay [2], in assay [3], in assay [4], in [5] and in assay [13] was “inactive” throughout. Further, the Potency result in assay [6], in assay [7], in [12], in [9], in [16] and in assay [10] was “inactive” each time. Moreover, the results for the Potency in [14] and in assay [15] were 0.0662 µM (active) and 4.69 µM (active), respectively.
Turning to `O=C(NCCO[N+](=O)[O-])c1cccnc1`, the Potency result in assay [1], in assay [2], in [4], in [5], in assay [13] and in [6] was “inactive” in each case. In addition, the Potency entry in assay [7], in assay [8], in assay [17] and in assay [9] was “inactive” in each case.
For the molecule `CCCCCCCCCCCCCCCCCCCCCCO`, the Potency entry in assay [1], in assay [2], in [3], in [4], in assay [5] and in assay [13] was “inactive” throughout. In addition, the Potency entry in [6], in assay [9], in assay [15] and in assay [16] was “inactive” in each case.
On to `CC(C)c1ccc2oc3nc(N)c(C(=O)O)cc3c(=O)c2c1`, for which the Potency result in assay [1], in assay [2], in assay [3], in assay [5], in [13] and in assay [7] was “inactive” each time. The Potency result in [8], in [17], in [9], in assay [15] and in assay [16] was “inactive” throughout.
For the molecule `Cc1cccc(-c2[nH]ncc2-c2ccc3ncccc3n2)n1`, the Potency in assay [1] was 0.118 µM (active). The Potency result in assay [2], in assay [3], in assay [4], in assay [5], in assay [13] and in assay [7] was “inactive” in each case. The Potency result in assay [9] was “inactive”.
Turning to `CCCCC(CC)COC(=O)C(C#N)=C(c1ccccc1)c1ccccc1` (stereo not drawn), the Potency entry in assay [1], in [2], in assay [3], in assay [4], in assay [13] and in [6] was “inactive” in each case. Moreover, the Potency entry in assay [14], in [7], in [8], in assay [9] and in assay [15] was “inactive” throughout. Further, the viability (% of DMSO) in [18] was 94.7% (active).
Turning to `CC(C)Oc1ccc2c(=O)c(-c3ccccc3)coc2c1`, the Potency entry in assay [11], in [2], in assay [3], in assay [5], in assay [14] and in assay [8] was “inactive” in each case. The Potency result in assay [9] and in [16] was “inactive” throughout.
`S=c1nc[nH]c2nc[nH]c12`: the Potency entry in assay [2], in assay [3], in [13] and in assay [14] was “inactive” each time. Further, the Potency in assay [4] was 2.35 µM (active); in assay [5], 2.35 µM (active); in assay [6], 4.69 µM (active); in assay [7] it was 16.6 µM (active); in assay [15], 16.6 µM (active); in assay [16], 7.43 µM (active). The Potency in [10] was 13.2 µM (active).
Turning to `NC(=O)Cc1cccc(C(=O)c2ccccc2)c1N`, the Potency result in assay [11], in assay [2], in assay [3], in [5], in assay [13] and in assay [6] was “inactive” throughout. Moreover, the Potency entry in assay [14], in assay [7], in [12] and in assay [16] was “inactive” each time.
For the molecule `COC(=O)C1=C(C)NC(C)=C(C(=O)OC(C)C)C1c1cccc2nonc12` (stereo not drawn), the Potency in [11] was 2.96 µM (active); in assay [12], 26.4 µM (active); in [9] it was 3.32 µM (active); in assay [15], 5.26 µM (active); in assay [10], 18.7 µM (active). Moreover, the Potency entry in assay [2], in [3], in assay [4], in assay [5], in assay [13] and in assay [6] was “inactive” throughout. For the same molecule, the Potency result in assay [18], in [8] and in assay [16] was “inactive” throughout.
